SMILES strings stand for the structures. Potency and affinity values are given separately.

One may read the Inhibition as how much of the control response was suppressed.

In this experiment the test system is Candida albicans. The conditions noted are these: 20 µM.
In turn, `C[C@]12C[C@H](O)[C@H]3[C@@H](CCC4=CC(=O)CC[C@@]43C)[C@@H]1CC[C@@H]2C(=O)CO` [CORTICOSTERONE] displayed an Inhibition of 2.69%. As for `C[C@H](CS)C(=O)N1CCC[C@H]1C(=O)O` [CAPTOPRIL], the figure is 2.59%; as for `NS(=O)(=O)c1cc2c(cc1Cl)NCNS2(=O)=O` [HYDROCHLOROTHIAZIDE], 2.05%. `CC[C@]1(O)C[C@@H]2CN(CCc3c([nH]c4ccccc34)[C@@](C(=O)OC)(c3cc4c(cc3OC)N(C)[C@H]3[C@@](O)(C(N)=O)[C@H](O)[C@]5(CC)C=CCN6CC[C@]43[C@@H]65)C2)C1.O=S(=O)(O)O` [VINDESINE SULFATE]: the Inhibition came to 3.45%. As for `CCOC(=O)C1(CCCCCCOc2ccc(Cl)cc2)CO1` (stereo not drawn) [rac-ETOMOXIR], the figure is 1.76%. `CC1(C)S[C@@H]2[C@H](NC(=O)[C@H](N)c3ccc(O)cc3)C(=O)N2[C@H]1C(=O)O` [AMOXICILLIN] gave an Inhibition of 9.25%. The figure for `CNCC[C@H](Oc1cccc2ccccc12)c1cccs1.Cl` [DULOXETINE HYDROCHLORIDE] is 3.07%. As for `CN(C)CCOC(C)(c1ccccc1)c1ccccn1.O=C(O)CCC(=O)O` (stereo not drawn) [DOXYLAMINE SUCCINATE], the figure is 0.07%; as for `Cl.Clc1cccc(Cl)c1NC1=NCCN1` [CLONIDINE HYDROCHLORIDE], 3.3%. The figure for `COc1cc(N)c(Cl)cc1C(=O)N[C@@H]1CCN(CCCOc2ccc(F)cc2)C[C@@H]1OC.O` [(R,S)-CISAPRIDE MONOHYDRATE] is 1.98%.

The molecule `CC1(C)O[C@@H]2C[C@H]3[C@@H]4CCC5=CC(=O)C=C[C@]5(C)[C@@]4(F)[C@@H](O)C[C@]3(C)[C@]2(C(=O)CO)O1` [TRIAMCINOLONE ACETONIDE] displayed an Inhibition of 0.96%.

In turn, `CCOC(=O)c1ccc(OC(=O)CCCCCN=C(N)N)cc1.CS(=O)(=O)O` came in with an Inhibition of 3.2%. In turn, `C[C@@H]1O[C@@H](OC[C@H]2O[C@@H](Oc3c(-c4ccc(O)c(O)c4)oc4cc(O)cc(O)c4c3=O)[C@H](O)[C@@H](O)[C@@H]2O)[C@H](O)[C@H](O)[C@H]1O` [RUTIN] showed an Inhibition of 3.37%. The figure for `CCS(=O)(=O)CCn1c([N+](=O)[O-])cnc1C` [TINIDAZOLE] is 4.29%; for `COc1ccccc1OCCNCC(O)COc1cccc2[nH]c3ccccc3c12` (stereo not drawn) [CARVEDILOL] it is 1.69%; for `C#C[C@]1(O)CC[C@H]2[C@@H]3CCc4cc(OC)ccc4[C@H]3CC[C@@]21C` [MESTRANOL] it is 4.15%. In turn, `COc1cc(C[C@@H](CO)[C@H](CO)Cc2ccc(O)c(OC)c2)ccc1O` [(+)-SECOISOLARICIRESINOL] registered an Inhibition of 4.22%. For `CCCc1cc(=O)[nH]c(=S)[nH]1` [PROPYLTHIOURACIL], the Inhibition came out at 3.22%. As for `CN(CCO)CC(O)Cn1cnc2c1c(=O)n(C)c(=O)n2C.O=C(O)c1cccnc1` (stereo not drawn) [XANTHINOL NIACINATE], the figure is 0.26%; as for `CN1CCN(CCCN2c3ccccc3Sc3ccc(C(F)(F)F)cc32)CC1.Cl.Cl` [TRIFLUOPERAZINE HYDROCHLORIDE], 2.94%. The figure for `CCC(C)(C)C(=O)O[C@H]1C[C@@H](C)C=C2C=C[C@H](C)[C@H](CC[C@@H]3C[C@@H](O)CC(=O)O3)[C@H]21` [SIMVASTATIN] is 14.8%. As for `COC(=O)C1=C(C)NC(C)=C(C(=O)O[C@@H]2CCCN(Cc3ccccc3)C2)[C@@H]1c1cccc([N+](=O)[O-])c1.Cl`, the figure is 3.91%.

`CN(C)CCC(c1ccc(Cl)cc1)c1ccccn1.O=C(O)/C=C\C(=O)O` (stereo not drawn) [CHLORPHENIRAMINE MALEATE] yielded an Inhibition of 4.73%. As for `Cl.O.O=C1N(c2ccccc2)c2ccccc2C1(Cc1ccncc1)Cc1ccncc1`, the figure is 3.32%. As for `CN(Cc1cnc2nc(N)nc(N)c2n1)c1ccc(C(=O)N[C@@H](CCC(=O)O)C(=O)O)cc1.O`, the figure is 12.2%; as for `Cc1sc(N)c(C(=O)c2cccc(C(F)(F)F)c2)c1C`, 1.23%; as for `CS(=O)(=O)O.Cc1ccc(NC(=O)c2ccc(CN3CCN(C)CC3)cc2)cc1Nc1nccc(-c2cccnc2)n1` [IMATINIB MESYLATE], 2.45%. With `NS(=O)(=O)c1cc(C(=O)O)c(NCc2ccco2)cc1Cl` [FUROSEMIDE], the Inhibition turned out to be 3.34%.

With `Nc1nc(Cl)nc2c1ncn2[C@@H]1O[C@H](CO)[C@@H](O)[C@H]1O`, the Inhibition stood at 4.78%. As for `Cl.NC[C@H]1CC[C@H](C(=O)Oc2ccc(CCC(=O)O)cc2)CC1` [CETRAXATE HYDROCHLORIDE], the figure is 4.33%. The figure for `C=CCc1ccc(O)c(-c2ccc(O)c(CC=C)c2)c1` [HONOKIOL] is 3.92%; for `O=c1c(O[C@@H]2O[C@H](CO)[C@@H](O)[C@H](O)[C@H]2O)c(-c2ccc(O)c(O)c2)oc2cc(O)cc(O)c12` [ISOQUERCETIN] it is 1.9%.

Take `C=C(CC)C(=O)c1ccc(OCC(=O)O)c(Cl)c1Cl` [ETHACRYNIC ACID]: the Inhibition was 21.1%. The figure for `C[C@]12C=CC(=O)C=C1CC[C@@H]1[C@@H]2[C@@H](O)C[C@@]2(C)[C@H]1CC[C@]2(O)C(=O)CO` [PREDNISOLONE] is 1.1%. The figure for `O=C(O)c1cc(-c2ccc(F)cc2F)ccc1O` [DIFLUNISAL] is 13.4%; for `CC(C)[C@H](N)C(=O)OCCOCn1cnc2c(=O)nc(N)[nH]c21.Cl` [VALACYCLOVIR HYDROCHLORIDE] it is 3.14%. As for `CC1(C)S[C@@H]2[C@H](/N=C/N3CCCCCC3)C(=O)N2[C@H]1C(=O)O` [AMDINOCILLIN], the figure is 4.08%. In turn, `CCC(=O)OCC(=O)[C@@]1(OC(=O)CC)[C@@H](C)C[C@H]2[C@@H]3CCC4=CC(=O)C=C[C@]4(C)[C@@]3(Cl)[C@@H](O)C[C@@]21C` [BECLOMETHASONE DIPROPIONATE] displayed an Inhibition of 3.12%.

These data come from ChEMBL document CHEMBL4513141, “CO-ADD screening of NIH (USA) - Clinical Collection” (2021).
